Reference: ChEMBL document CHEMBL4513216, “Probing the Open Global Health Chemical Diversity Library for Multistage-Active Starting Points for Next-Generation Antimalarials” (ACS Infect Dis, 2020)
Among all 69,000 compounds or so, about 8,600 (12%) showed an effect of 50% or more. The sample holds strong results, similar compounds and a random draw of the others, so the mix is not that of the screen.

The compounds below were run on Plasmodium berghei (assay: Screen against P. berghei liver stage (PbLuc), transformed with Luciferase, at 10uM). Settings: tested at 10 uM.
Type: functional, HepG2

Structure (SMILES) | INHIBITION [%]
CC(C)c1nn(C)c(N(C)C)c1CNC1CCOc2c(F)cccc21 (stereo not given) | -12.5
CNc1nc(C2CCCCN2C(=O)COC)nc2c1CN(C)CC2 (stereo not given) | 38.2
Cc1cc2n(n1)CC(CNCc1ccc(-n3ccnc3C)nc1)CN2 (stereo not given) | -13.575
Cc1nc(N2CCCC2)ncc1-c1cc(O)nc(N2CCN(C)CC2)n1 | 20.1
Cc1ncsc1CN1Cc2cn(C)nc2C(COCC2CC2)C1 (stereo not given) | 43.9
COCCN1CCCC2(CCN(c3nccnc3N(C)C)C2)C1=O (stereo not given) | -52.2
O=C(NCc1nc(NC2CCCC2)c2cc(Cl)ccc2n1)c1ccoc1 | 89
N#Cc1ncn(CCC(=O)Nc2ccccc2F)n1 | -3.77
Cc1cc(C)n(C2=NC(NCCC(C)C)c3c(sc4c3CCCC4)N2)n1 (stereo not given) | 90.5
CSc1nnc(CNC(=O)Nc2ccccc2F)n1C | 31.7
COCC(=O)N1CCC2(CCN(Cc3ccccn3)CC2)CC1 | 56.9
CCNC(=O)[C@@H]1C[C@@H](NC(=O)c2cc(C)on2)CN1Cc1ccccn1 | 54.8
CN(C)CCCn1cnc2cc(NC(=O)c3n[nH]c4c3CCC4)ccc21 | 10.1
NC1CCN(C(=O)c2c(F)cccc2Br)CC1 | 28.7
c1cc(CN2CCc3cncnc3C2)c2c(c1)OCCO2 | 41.6
CC(C)CC(=O)N1CCN(c2cc(N(C)C)cnn2)CC1 | 22.2
CN1CC(=O)N(c2cccc(F)c2)CC12CCN(Cc1cncn1C)C2 (stereo not given) | -15.7
COc1c(CNCc2cccc(C(=O)N(C)C)c2)c(C)nn1C | -29.8
CCN1CCn2c(C)cnc2C12CCN(C(=O)c1ccco1)CC2 | 3.81
Cc1nn(C)c2nc(N(C)CCN(C)C3CCCC3)sc12 | 39.9
COCCN1CCc2c(CNC(=O)c3nccn3C)cncc2C1 | 43.9
COc1cc(N2CC[C@@H]3O[C@H](C(=O)N(C)C)C[C@@H]32)ncn1 | -20.1
Nc1cc(-c2cccc3c2CCNC3)ncn1 | 28.7
CCn1cnnc1CNC(=O)N1CCOC(c2ccc(Cl)cc2)C1 (stereo not given) | 27.5
O=C(c1cnc2n1CCN(Cc1ccccc1)C2)N1CCCC1 | 17.1
Cn1ncc(C(=O)N2CCN(C(=O)c3ccco3)CC2)c1Cl | 36.5
Cc1nc2c(NC(CC(C)(C)C)c3cccnc3)ncnc2o1 (stereo not given) | 34.4
O=C(c1ccccn1)N1CC[C@@H](N2CCOCC2)[C@@H]1Cc1ccccc1 | 39.2

Structure (SMILES) | INHIBITION [%]
COCC(=O)Nc1ccccc1Sc1c(C)n[nH]c1C | 60
CS(=O)(=O)NCCCN1CCCC1c1ccsc1 (stereo not given) | -5.25
O=C(c1ccc(F)cc1)N(CCCO)S(=O)(=O)c1cccs1 | 67.4
Nc1cc2c(nn1)CCN(C(=O)CC1CCCCC1)C2 | 50.3
COc1cc(C)sc1C(=O)N1CCCCC1c1ccccn1 (stereo not given) | 47.7
COc1nc2c(cc1C(=O)NCCc1nc3c(s1)CCC3)CCC2 | -6.04
Cc1nc(C2CCCN(C(=O)c3ccc(S(C)(=O)=O)cc3)C2)no1 (stereo not given) | -29.8
N#CC1CCN(C(=O)NCCc2ccc(Cl)s2)CC1 | -7.31
OCCC1CN(c2ncnc3[nH]cnc23)CCN1Cc1ccccc1F (stereo not given) | 10.3
CC(C)(NS(C)(=O)=O)c1nc(-c2ccc(F)cc2Cl)no1 | -9.76
COCCCNS(=O)(=O)c1ccc2c(c1)NC(=O)C(C)O2 (stereo not given) | -35.5
CCn1ccc(CN(C)C(=O)CSc2nnc(N)s2)n1 | 22.6
COCC(C)N(Cc1ccccc1OC)C(=O)c1cc(C)[nH]c(=O)c1 (stereo not given) | 29.4
CNC(=O)CN(C)c1nc(-c2ccc(C(N)=O)cc2)nc2c1CCNC2 | 10.3
c1ccc(-c2nnn3c2COC(CNCc2ccccn2)C3)cc1 (stereo not given) | 51.2
COCCN1CCC(c2nc3cc(C)ccc3[nH]2)CC1 | 15.5
Cc1c(C)n(Cc2ccncc2)c2nc3c(c(N)c12)CCCCCC3 | 77.6
CCc1nc(CN(C)C(=O)CSC)no1 | -4.96
CN(C)c1ccc(C(=O)NCC2(O)CCOCC2)cc1 | -3.95
Cc1cccc(C(=O)N2CCCC(Cc3cncc4ccccc34)C2)n1 (stereo not given) | -22.6
CSCc1noc(CNC(=O)C2CCN(C(=O)C3CCC3)CC2)n1 | 16.7
CCc1nc(C2CCCN2C(=O)c2ccc3c(c2)COC3)no1 (stereo not given) | 33.8
O=C(COc1cccc(F)c1)N1C[C@@H](CN2CCCC2)C[C@H](CO)C1 | -1.315
CCN(CC)C(=O)CS(=O)(=O)c1cc(OC)c(OC)cc1C | -48.3
Cc1cc2[nH]c(=O)oc2cc1S(=O)(=O)N1C[C@@H](N(C)C)[C@H](C(C)C)C1 | 26.5
c1cc2c(cc1CN1CCC(Cc3noc(C4CC4)n3)CC1)OCCO2 | -5.26
FC(F)(F)c1cc(C2CCN(c3cnccn3)CC2)n2ccnc2n1 | -7.98
